Laboratory results reported in PubChem BioAssay (EPA / NIEHS).
Some compounds were tested as several samples or in several runs, with calls that do not always agree. Active and inactive are the calls of the source. The calls were made as follows: active = hit-call score of the fitted dose curve at least 0.9, where 1 is the maximum; inactive = score below 0.9.

Experiments:
[1] = BSK_MyoF_SRB: Viability Assessment in the BioMAP Diversity Plus: MyoF Assay (AID 2284267); details: primary human lung fibroblasts;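 also: total protein by SRB absorbance in parallel cultures as cytotoxicity measure; cells assessed 24 h after compound addition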
In short: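 Lung fibroblast cultures, 24 h post-dose; fix 10% TCA, stain 0.1% SRB, read 560 nm. Signal = total protein as cytotoxicity measure; fitted relative to DMSO negative control.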

[2] = read-out: Matrix Metallopeptidase 1 (MMP1), MMP1 (gene 4312); experiment: BSK_MyoF_MMP1: BioMAP Diversity Plus: MyoF Assay for Matrix Metallopeptidase 1 (MMP1) Biomarker Activity (AID 2284268); details: primary human lung fibroblasts
In short: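 ELISA readout of MMP1 in primary human lung fibroblast cultures, 24 h post-dosing. Gain of signal versus DMSO vehicle control defines activity. Parallel SRB staining (0.1% after 10% TCA fixation, 560 nm) flags overt cytotoxicity.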

[3] = read-out: TIMP metallopeptidase inhibitor 1 (TIMP1), TIMP1 (gene 7076); experiment: BSK_MyoF_TIMP1: BioMAP Diversity Plus: MyoF Assay for TIMP metallopeptidase inhibitor 1 (TIMP1) Biomarker Activity (AID 2284269); details: primary human lung fibroblasts
In short: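 Fibroblasts from human lung are dosed with chemical, cultured 24 h, and assayed for TIMP-1 by ELISA. Increases over the DMSO baseline are scored, with SRB total-protein staining run in parallel for cytotoxicity.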

[4] = read-out: Matrix Metallopeptidase 1 (MMP1), MMP1 (gene 4312); experiment: BSK_BF4T_MMP1: BioMAP Diversity Plus: BF4T Assay for Matrix Metallopeptidase 1 (MMP1) Biomarker Activity (AID 2284270); details: primary human bronchial epithelial cells with fibroblasts
In short: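 MMP-1 quantified by ELISA in primary human bronchial epithelial/dermal fibroblast co-cultures, 24 hours post-dosing, with DMSO as baseline; parallel sulforhodamine B staining (560 nm) tracks overt cytotoxicity.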

[5] = read-out: Matrix Metallopeptidase 3 (MMP3), MMP3 (gene 4314); experiment: BSK_BF4T_MMP3: BioMAP Diversity Plus: BF4T Assay for Matrix Metallopeptidase 3 (MMP3) Biomarker Activity (AID 2284271); details: primary human bronchial epithelial cells with fibroblasts
In short: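 MMP-3 level read by ELISA after 24 h chemical exposure of bronchial epithelial cell/dermal fibroblast co-cultures, fitted upward relative to DMSO. Parallel cultures stained with 0.1% SRB after TCA fixation gauge overt cytotoxicity.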

[6] = read-out: Tissue plasminogen activator (tPA), PLAT (gene 5327); experiment: BSK_BF4T_tPA: BioMAP Diversity Plus: BF4T Assay for Tissue plasminogen activator (tPA) Biomarker Activity (AID 2284272); details: primary human bronchial epithelial cells with fibroblasts
In short: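 tPA level quantified by ELISA at 24 h post-treatment in bronchial epithelial/dermal fibroblast co-cultures, gain of signal scored against DMSO baseline. Parallel cultures stained with 0.1% SRB (560 nm) to flag overt cytotoxicity.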

[7] = read-out: Plasminogen Activator Inhibitor-1 (PAI1), SERPINE1 (gene 5054); experiment: BSK_BF4T_PAI1: BioMAP Diversity Plus: BF4T Assay for Plasminogen Activator Inhibitor-1 (PAI1) Biomarker Activity (AID 2284273); details: primary human bronchial epithelial cells with fibroblasts
In short: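 PAI-1 levels quantified by ELISA 24 h post-dosing in bronchial epithelial cell plus dermal fibroblast cultures. Signal gain referenced to DMSO baseline. Sulforhodamine B total-protein staining of parallel wells checked cytotoxicity.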

[8] = BSK_BF4T_SRB: Viability Assessment in the BioMAP Diversity Plus: BF4T Assay (AID 2284274); details: primary human bronchial epithelial cells with fibroblasts
In short: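 Cytotoxicity measured as total protein: cells fixed with 10% TCA, stained with 0.1% SRB, read at 560 nm. Bronchial epithelial/dermal fibroblast co-culture, 24 h after dosing, with positive-direction fitting relative to DMSO.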

[9] = read-out: urokinase Plasminogen Activator (uPA), PLAU (gene 5328); experiment: BSK_BF4T_uPA: BioMAP Diversity Plus: BF4T Assay for urokinase Plasminogen Activator (uPA) Biomarker Activity (AID 2284275); details: primary human bronchial epithelial cells with fibroblasts
In short: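 uPA levels measured by ELISA at 24 hours in BF4T cultures (bronchial epithelial cells plus dermal fibroblasts) and compared with DMSO; cytotoxicity tracked in parallel cultures by sulforhodamine B staining.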

[10] = read-out: Matrix Metallopeptidase 9 (MMP9), MMP9 (gene 4318); experiment: BSK_BF4T_MMP9: BioMAP Diversity Plus: BF4T Assay for Matrix Metallopeptidase 9 (MMP9) Biomarker Activity (AID 2284276); details: primary human bronchial epithelial cells with fibroblasts
In short: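 MMP-9 levels were measured by ELISA after 24 h exposure of bronchial epithelial cell/dermal fibroblast co-cultures, with DMSO as baseline. Parallel cultures were stained with 0.1% SRB after TCA fixation, read at 560 nm, to flag overt cytotoxicity.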

[11] = read-out: Interleukin-8 (IL8), CXCL8 (gene 3576); experiment: BSK_IMphg_IL8: BioMAP Diversity Plus: IMphg Assay for Interleukin-8 (IL8) Biomarker Activity (AID 2284277); details: primary human endothelial cells with macrophages
In short: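 IL-8 levels were measured by ELISA 24 h after dosing in primary human venular endothelial cell–macrophage cultures, referenced to DMSO; parallel SRB staining monitored overt cytotoxicity.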

[12] = read-out: Intercellular Adhesion Molecule 1 (ICAM1), ICAM1 (gene 3383); experiment: BSK_BE3C_ICAM1: BioMAP Diversity Plus: BE3C Assay for Intercellular Adhesion Molecule 1 (ICAM1) Biomarker Activity (AID 2284278); details: primary human bronchial epithelial cells;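 also: cell-surface ICAM-1 protein level quantified by ELISA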
In short: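 ELISA read-out of ICAM-1 on human lung bronchial epithelial primary cells, 24 h post-dosing; positive-direction curve fit, DMSO = baseline. SRB total-protein staining of parallel cultures flagged overt cytotoxicity.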

[13] = read-out: Interferon-inducible T-cell alpha chemoattractant (ITAC), CXCL11 (gene 6373); experiment: BSK_BE3C_ITAC: BioMAP Diversity Plus: BE3C Assay for Interferon-inducible T-cell alpha chemoattractant (ITAC) Biomarker Activity (AID 2284279); details: primary human bronchial epithelial cells
In short: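 BE3C cells (human primary bronchial epithelium), 24 h compound exposure, I-TAC by ELISA, DMSO = negative control/baseline, positive fitting direction.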

[14] = read-out: Interleukin-8 (IL8), CXCL8 (gene 3576); experiment: BSK_BE3C_IL8: BioMAP Diversity Plus: BE3C Assay for Interleukin-8 (IL8) Biomarker Activity (AID 2284280); details: primary human bronchial epithelial cells
In short: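 Primary human bronchial epithelial cells (BE3C system) were exposed to test chemical for 24 h, and IL-8 levels were then measured by ELISA. Activity was fitted in the positive (gain-of-signal) direction against a DMSO negative-control baseline.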

[15] = read-out: Epidermal growth factor receptor (EGFR), EGFR (gene 1956); experiment: BSK_BE3C_EGFR: BioMAP Diversity Plus: BE3C Assay for Epidermal growth factor receptor (EGFR) Biomarker Activity (AID 2284281); details: primary human bronchial epithelial cells
In short: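 Human primary bronchial epithelial cells were exposed to compound for 24 h, and cell-surface EGFR was then quantified by ELISA. Activity was fitted in the positive direction against the DMSO vehicle baseline.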

[16] = read-out: KRT18 (gene 3875); experiment: BSK_BE3C_Keratin818: BioMAP Diversity Plus: BE3C Assay for Keratin 818 Biomarker Activity (AID 2284282); details: primary human bronchial epithelial cells
In short: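 ELISA read-out of Keratin 8/18 in BE3C human bronchial epithelial cultures, 24 h post-dosing; positive-direction fit vs DMSO baseline.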

[17] = read-out: Matrix Metallopeptidase 9 (MMP9), MMP9 (gene 4318); experiment: BSK_BE3C_MMP9: BioMAP Diversity Plus: BE3C Assay for Matrix Metallopeptidase 9 (MMP9) Biomarker Activity (AID 2284283); details: primary human bronchial epithelial cells
In short: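 Human primary bronchial epithelial cells in the BE3C system were dosed with compound for 24 h. MMP-9 was measured by ELISA, and the positive-direction response was fitted relative to DMSO as baseline. Parallel SRB staining gauged cytotoxicity.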

[18] = read-out: Plasminogen activator inhibitor-1 (PAI1), SERPINE1 (gene 5054); experiment: BSK_CASM3C_PAI1: BioMAP Diversity Plus: CASM3C Assay for Plasminogen activator inhibitor-1 (PAI1) Biomarker Activity (AID 2284284); details: primary human coronary artery smooth muscle cells
[19] = read-out: Monocyte Chemoattractant Protein-1 (MCP1), CCL2 (gene 6347); experiment: BSK_hDFCGF_MCP1: BioMAP Diversity Plus: hDFCGF Assay for Monocyte Chemoattractant Protein-1 (MCP1) Biomarker Activity (AID 2284285); details: primary human foreskin fibroblasts
In short: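 MCP-1 ELISA readout was taken 24 hours after dosing primary human dermal fibroblasts in the hDFCGF system, with DMSO as baseline. Parallel sulforhodamine B staining of total protein tracked overt cytotoxicity.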

[20] = read-out: Vascular cell adhesion molecule 1 (VCAM1), VCAM1 (gene 7412); experiment: BSK_IMphg_VCAM1: BioMAP Diversity Plus: IMphg Assay for Vascular cell adhesion molecule 1 (VCAM1) Biomarker Activity (AID 2284286); details: primary human endothelial cells with macrophages
In short: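 ELISA read-out of VCAM-1 on venular endothelial cell/macrophage co-cultures at 24 h post-treatment, with DMSO as baseline and positive-direction fitting. Parallel sulforhodamine B total-protein staining (560 nm) served as the overt cytotoxicity measure.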

Measured: AC50

Cn1cnc([N+](=O)[O-])c1Sc1ncnc2nc[nH]c12
inactive: [1] | [2] | [3] | [4] | [5] | [6] | [7] | [8] | [9] | [10] | [11] | [12] | [13] | [14] | [15] | [16] | [17] | [18] | [19] | [20]
active: [6] 7.93 µM | [20] 9.14 µM
